Screening results (PubChem)
PREPL inhibitor: human PREPL enzyme inhibition; inhibition, % at 5.96 µM; recombinant PREPL, fluorescence polarization activity-based probe; Q4J6C6; actives 0.68% (n = 320,000); in the data active means inhibition above about 43%;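 further: 0% = enzyme with DMSO and 100% = wells lacking enzyme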
UBC13 inh: human UBC13 polyubiquitination inhibition; P61088; UBC13 polyubiquitin chain formation, TR-FRET; inhibition, % at 20 µM; actives 0.47% (n = 330,000); in the data active means inhibition above about 45%, passing the limit was not always enough
Target sequence (P61088 whole entry, looked up): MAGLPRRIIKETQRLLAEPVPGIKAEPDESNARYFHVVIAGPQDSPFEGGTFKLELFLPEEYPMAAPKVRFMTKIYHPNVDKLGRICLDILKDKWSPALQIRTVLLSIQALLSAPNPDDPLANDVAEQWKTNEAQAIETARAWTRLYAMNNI
MEKK2 WT-MEK5: raises or lowers MEK5 binding to wildtype human MEKK2 PB1 domain | Q9Y2U5 | bead flow cytometry, Alexa488-MEK5 binding to MEKK2 WT; actives lie on both sides | binding response (% of control), % at 10 µM | actives 1.1% (n = 290,000) | AID 1531; in the data active means binding response below about 67% or above about 130%
MEKK2 mut-MEK5: signal of MEK5 binding to mutant human MEKK2 PB1 domain. bead flow cytometry, Alexa488-MEK5 binding to MEKK2 mutant. percent response, % at 10 µM. actives 0.35% (n = 290,000); in the data active means percent response above about 24%, passing the limit was not always enough
MEKK3 PB1 HTS: raises or lowers MEK5 binding to the human MEKK3 PB1 domain; Q99759; bead-based flow cytometry, Alexa488-MEK5 binding to MEKK3; actives lie on both sides; 0 = blocked by unlabeled MEK5, 100 = vehicle; binding response (% of control), % at 10 µM; actives 1.4% (n = 290,000); AID 1529;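 active means binding response more than 3 SD above or below the average of its plate-row segment, actives on both sides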;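 further: Alexa488 bead fluorescence after subtracting the streptavidin-only scavenger bead signal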
ATG4B inh: blocks human ATG4B protease cleavage of LC3 substrate | inhibition, % at 8.33 µM | ATG4B cleavage of LC3-PLA2, NBD-HPC fluorescence, 1 h | actives 0.51% (n = 340,000); in the data active means inhibition above about 40%
Target sequence (Q9Y4P1 whole entry, looked up): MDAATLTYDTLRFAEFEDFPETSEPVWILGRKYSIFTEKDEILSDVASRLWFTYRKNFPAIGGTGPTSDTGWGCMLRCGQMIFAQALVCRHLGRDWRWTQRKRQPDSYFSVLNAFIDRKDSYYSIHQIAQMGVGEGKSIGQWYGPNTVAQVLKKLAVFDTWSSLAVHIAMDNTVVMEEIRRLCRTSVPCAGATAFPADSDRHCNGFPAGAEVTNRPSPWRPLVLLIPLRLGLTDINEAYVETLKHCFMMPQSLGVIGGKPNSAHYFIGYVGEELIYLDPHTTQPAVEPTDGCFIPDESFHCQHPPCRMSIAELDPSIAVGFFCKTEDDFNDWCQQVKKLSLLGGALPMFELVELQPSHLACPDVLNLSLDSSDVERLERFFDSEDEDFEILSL
MEKK2wt confirm: raises or lowers MEK5 binding to wildtype human MEKK2, retest. AID 1892. bead flow cytometry, Alexa488-MEK5 binding to MEKK2 WT; actives lie on both sides. actives 2.4% (n = 5,900). shares compounds with MEKK3 PB1 HTS. binding response (% of control), % at 10 µM; in the data active means binding response below about 16% or above about 210%; inactive means in between
MEKK2mut confirm: signal of MEK5 binding to mutant human MEKK2, retest. actives 2% (n = 5,900). percent response, % at 10 µM. bead flow cytometry, Alexa488-MEK5 binding to MEKK2 mutant. shares compounds with MEKK3 PB1 HTS; in the data active means percent response mostly above about 71%, no sharp cut-off; inactive means mostly below about 38%;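 further: higher means compound restores mutant binding toward wildtype level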
MEKK3 confirm: MEKK3-MEK5 PB1 inhibition, single concentration confirmation. shares compounds with MEKK3 PB1 HTS. bead flow cytometry, Alexa488-MEK5 binding to MEKK3; stronger effect = lower value. binding response (% of control), % at 10 µM. actives 1.8% (n = 5,900). AID 1894;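 active means binding response below 72% of control, or above a set upper limit, though filed actives all read lower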;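 further: 100% = DMSO only wells and 0% = binding blocked by excess unlabeled MEK5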
* hit, by the source's call; [ ] = another dose, or the depositor's remark. Rows were chosen to be rich in hits. Some 3.1% of all compounds tested hit in one or more screens of this group.

Results for Cc1ccc(S(=O)(=O)N(C)C)cc1NC(=S)NNC(=O)C1CC1 ?
PREPL inhibitor: 4.4; UBC13 inh: -3.4; MEKK2 WT-MEK5: 105.0; MEKK2 mut-MEK5: 0.0; MEKK3 PB1 HTS: 131.0*; ATG4B inh: -6.4; MEKK2wt confirm: 99.0; MEKK2mut confirm: -1.0; MEKK3 confirm: 99.0

Results for COc1ccc(/C=N/NC(=O)CSc2n[nH]c(=O)[nH]c2=O)cc1 ?
PREPL inhibitor: -1.8; MEKK2 WT-MEK5: 103.0; MEKK2 mut-MEK5: 0.0; MEKK3 PB1 HTS: 74.0*[inhibitor]; ATG4B inh: -4.4; MEKK2wt confirm: 103.0; MEKK2mut confirm: 1.0; MEKK3 confirm: 102.0

How did CC1CCC(NC(=O)c2ccc(/C=C3\Oc4ccccc4N(C)C3=O)cc2)CC1 (stereo unspecified) do in these assays?
MEKK2 WT-MEK5: 111.0; MEKK2 mut-MEK5: 2.0; MEKK3 PB1 HTS: 139.0*; MEKK2wt confirm: 99.0; MEKK2mut confirm: 2.0; MEKK3 confirm: 102.0

Results for CCCN1C(=O)/C(=C\C=C2\N(CC)c3ccccc3C2(C)C)SC1=S ?
MEKK2 WT-MEK5: 186.0*; MEKK2 mut-MEK5: 174.0*; MEKK3 PB1 HTS: 66.0; ATG4B inh: -3.8; MEKK2wt confirm: 82.0; MEKK2mut confirm: -14.0; MEKK3 confirm: 90.0

Results for CCC(C)(C)n1nnnc1C(c1cccnc1)N1CCN(c2cccc(C(F)(F)F)c2)CC1 (stereo unspecified) ?
PREPL inhibitor: 2.0; UBC13 inh: -3.1; MEKK2 WT-MEK5: 120.0; MEKK2 mut-MEK5: 7.0; MEKK3 PB1 HTS: 123.0*; ATG4B inh: -9.5; MEKK2wt confirm: 101.0; MEKK2mut confirm: -2.0; MEKK3 confirm: 102.0

How did CC(C)Cn1c(NCCO)nc2ccccc21 do in these assays?
PREPL inhibitor: 2.2; UBC13 inh: 4.4; MEKK2 WT-MEK5: 70.0; MEKK2 mut-MEK5: -14.0; MEKK3 PB1 HTS: 61.0*[inhibitor]; ATG4B inh: 5.5; MEKK2wt confirm: 100.0; MEKK2mut confirm: 9.0; MEKK3 confirm: 101.0

What do the screens show for `COC/C=C/C1=CC2=CC(=O)C(C)(OC(=O)c3cccs3)C(=O)C2=CO1` (stereo unspecified)?
PREPL inhibitor: 0.8; UBC13 inh: -24.5; MEKK2 WT-MEK5: 100.0; MEKK2 mut-MEK5: 1.0; MEKK3 PB1 HTS: 100.0

Results for CN(C)c1ccc(C(=O)/C=C/c2ccc(Br)cc2)cc1 ?
PREPL inhibitor: 17.3; UBC13 inh: -0.5; MEKK2 WT-MEK5: 93.0; MEKK2 mut-MEK5: -2.0; MEKK3 PB1 HTS: 97.0; ATG4B inh: -7.7

How did CN1CCN(c2cc(-c3ccccc3)nc3cc(-c4ccc(F)cc4)nn23)CC1 do in these assays?
PREPL inhibitor: 8.7; UBC13 inh: 33.1; MEKK2 WT-MEK5: 152.0*; MEKK2 mut-MEK5: 34.0*; MEKK3 PB1 HTS: 113.0; ATG4B inh: -8.2; MEKK2wt confirm: 157.0; MEKK2mut confirm: 26.0; MEKK3 confirm: 108.0

How did S=C(c1cn(Cc2ccccc2)c2ccccc12)N1CCOCC1 do in these assays?
PREPL inhibitor: 31.3; UBC13 inh: 3.7; MEKK2 WT-MEK5: 103.0; MEKK2 mut-MEK5: 2.0; MEKK3 PB1 HTS: 102.0; ATG4B inh: -4.5

Results for CCNc1ccc(C(=O)OCC(=O)NCc2ccccc2Cl)cc1[N+](=O)[O-] ?
PREPL inhibitor: 1.3; UBC13 inh: 2.5; MEKK2 WT-MEK5: 111.0; MEKK2 mut-MEK5: 1.0; MEKK3 PB1 HTS: 140.0*; ATG4B inh: 17.0; MEKK2wt confirm: 100.0; MEKK2mut confirm: -2.0; MEKK3 confirm: 102.0

Results for O=c1oc2ccccc2c(NCc2ccccc2F)c1[N+](=O)[O-] ?
PREPL inhibitor: 5.3; UBC13 inh: -19.9; MEKK2 WT-MEK5: 105.0; MEKK2 mut-MEK5: -1.0; MEKK3 PB1 HTS: 136.0*; ATG4B inh: 2.2; MEKK2wt confirm: 115.0; MEKK2mut confirm: 9.0; MEKK3 confirm: 107.0

How did Cc1ccc(S(=O)(=O)Nc2c(C)n(C)n(-c3ccccc3)c2=O)cc1 do in these assays?
PREPL inhibitor: 13.3; UBC13 inh: -8.9; MEKK2 WT-MEK5: 66.0; MEKK2 mut-MEK5: -13.0; MEKK3 PB1 HTS: 57.0; ATG4B inh: -8.6

Results for Cc1ccccc1C(=O)OC(C)CN1CCN(C)CC1 (stereo unspecified) ?
PREPL inhibitor: 6.0; UBC13 inh: 18.5; MEKK2 WT-MEK5: 102.0; MEKK2 mut-MEK5: -4.0; MEKK3 PB1 HTS: 97.0; ATG4B inh: -7.0

What do the screens show for `CC1(N2CCCCC2)C(=O)c2ccccc2C1=O`?
PREPL inhibitor: 0.2; UBC13 inh: -2.8; MEKK2 WT-MEK5: 106.0; MEKK2 mut-MEK5: 0.0; MEKK3 PB1 HTS: 138.0*; ATG4B inh: -4.1; MEKK2wt confirm: 106.0; MEKK2mut confirm: 2.0; MEKK3 confirm: 103.0

How did COc1ccc(OC)c(-n2c(=O)c3ccccc3c3ccccc3c2=O)c1 do in these assays?
PREPL inhibitor: 11.1; UBC13 inh: -15.9; MEKK2 WT-MEK5: 99.0; MEKK2 mut-MEK5: 0.0; MEKK3 PB1 HTS: 72.0*[inhibitor]; ATG4B inh: -11.3; MEKK2wt confirm: 98.0; MEKK2mut confirm: 1.0; MEKK3 confirm: 98.0

How did COc1ccccc1CNC(=O)CN(c1cccc([N+](=O)[O-])c1)S(C)(=O)=O do in these assays?
PREPL inhibitor: -6.1; UBC13 inh: 3.7; MEKK2 WT-MEK5: -2.0*[inhibitor]; MEKK2 mut-MEK5: -22.0; MEKK3 PB1 HTS: 1.0*[inhibitor]; ATG4B inh: 0.4; MEKK2wt confirm: 96.0; MEKK2mut confirm: -11.0; MEKK3 confirm: 97.0

Results for CCn1c(SCC(=O)N=Nc2c(O)[nH]c3ccccc23)nnc1-c1ccc(C(C)(C)C)cc1 ?
PREPL inhibitor: 6.5; UBC13 inh: -4.3; MEKK2 WT-MEK5: 111.0; MEKK2 mut-MEK5: 1.0; MEKK3 PB1 HTS: 132.0*; MEKK2wt confirm: 99.0; MEKK2mut confirm: -3.0; MEKK3 confirm: 99.0

How did COC(=O)c1c(C)oc(C)c1S(=O)(=O)N(Cc1ccccc1)C(C)C do in these assays?
PREPL inhibitor: -8.5; UBC13 inh: 2.5; MEKK2 WT-MEK5: 134.0; MEKK2 mut-MEK5: 28.0; MEKK3 PB1 HTS: 129.0*; ATG4B inh: 1.0; MEKK2wt confirm: -2.0*[inhibitor]; MEKK2mut confirm: -4.0; MEKK3 confirm: 99.0
